Measurements published in PMC7862700, “An all-to-all approach to the identification of sequence-specific readers for epigenetic DNA modifications on cytosine”.

Columns and labels:
Experiment in all cases: DAPPL (digital affinity profiling via proximity ligation, sequencing); 10 mM Tris-HCl pH 7.5, 50 mM NaCl, 1 mM DTT, 4% glycerol, room temperature, 30 min; GST-TFs on glutathione beads, 16-mer random dsDNA library, 0.1% formaldehyde crosslink after washing; high values mean tight binding
FEV = biological target: T1, FEV (Homo sapiens, UniProt Q99581 1-238); conditions: protein: recombinant; tags: N-terminal GST; dsDNA, one strand shown
T1 sequence: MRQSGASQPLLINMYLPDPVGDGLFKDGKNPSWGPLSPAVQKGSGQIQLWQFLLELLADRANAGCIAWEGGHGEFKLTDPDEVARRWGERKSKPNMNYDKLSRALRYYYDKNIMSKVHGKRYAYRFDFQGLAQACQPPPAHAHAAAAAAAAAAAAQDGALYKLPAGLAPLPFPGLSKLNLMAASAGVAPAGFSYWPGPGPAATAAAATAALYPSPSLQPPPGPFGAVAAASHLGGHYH
Summary of the method: (§1)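 Human transcription factors carrying a GST fusion were produced in yeast, bound to glutathione beads, tagged with DNA barcodes and pooled together with a tag-only sample. Each pool was held with 200 nmole of a random double-stranded 16-mer DNA library in Tris/NaCl/DTT/glycerol buffer for 30 min at room temperature, then washed, crosslinked in 0.1% formaldehyde, proximity-ligated with BsaI/T4 ligase (1 h, 37 °C), PCR-amplified and sequenced on an Illumina NextSeq500. Binding signal is the read frequency of each hexamer for a given factor divided by its frequency in the tag-only sample.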

ETV5 = ETV5 (Homo sapiens, UniProt P41161 1-510); conditions: protein: recombinant; tags: N-terminal GST; dsDNA, one strand shown
Summary of the method: as §1

HSF1 = HSF1 (Homo sapiens, UniProt Q00613 1-529); conditions: protein: recombinant; tags: N-terminal GST; chain copies: 3; dsDNA, one strand shown
Summary of the method: as §1

SPIC = biological target: T2, SPIC (Homo sapiens, UniProt Q8N5J4 1-248); conditions: protein: recombinant; tags: N-terminal GST; dsDNA, one strand shown
T2 sequence: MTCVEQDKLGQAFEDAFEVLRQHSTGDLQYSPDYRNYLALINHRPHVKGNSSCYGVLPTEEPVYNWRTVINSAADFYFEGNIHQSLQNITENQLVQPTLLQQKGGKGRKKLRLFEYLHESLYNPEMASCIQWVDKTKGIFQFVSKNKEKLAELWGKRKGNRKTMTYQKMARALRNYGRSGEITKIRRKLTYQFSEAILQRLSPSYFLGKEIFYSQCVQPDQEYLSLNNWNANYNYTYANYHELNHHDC
Summary of the method: as §1

ELF4 = ELF4 (Homo sapiens, UniProt Q99607 1-663); conditions: protein: recombinant; tags: N-terminal GST; dsDNA, one strand shown
Summary of the method: as §1

ELK4 = biological target: T3, ELK4 (Homo sapiens, UniProt P28324-2 1-405); conditions: protein: recombinant; tags: N-terminal GST; dsDNA, one strand shown
T3 sequence: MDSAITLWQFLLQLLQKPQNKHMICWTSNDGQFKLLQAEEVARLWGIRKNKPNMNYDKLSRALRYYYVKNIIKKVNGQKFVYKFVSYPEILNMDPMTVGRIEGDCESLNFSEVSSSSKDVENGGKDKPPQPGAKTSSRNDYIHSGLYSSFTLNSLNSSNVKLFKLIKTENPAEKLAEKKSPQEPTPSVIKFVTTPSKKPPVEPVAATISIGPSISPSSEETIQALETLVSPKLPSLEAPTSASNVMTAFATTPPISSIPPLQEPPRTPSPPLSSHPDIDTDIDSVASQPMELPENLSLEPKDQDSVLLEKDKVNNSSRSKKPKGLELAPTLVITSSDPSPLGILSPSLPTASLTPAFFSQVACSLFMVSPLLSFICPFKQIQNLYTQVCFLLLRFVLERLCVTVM
Summary of the method: as §1

ETV2 = biological target: T4, ETV2 (Homo sapiens, UniProt O00321 1-342); conditions: protein: recombinant; tags: N-terminal GST; dsDNA, one strand shown
T4 sequence: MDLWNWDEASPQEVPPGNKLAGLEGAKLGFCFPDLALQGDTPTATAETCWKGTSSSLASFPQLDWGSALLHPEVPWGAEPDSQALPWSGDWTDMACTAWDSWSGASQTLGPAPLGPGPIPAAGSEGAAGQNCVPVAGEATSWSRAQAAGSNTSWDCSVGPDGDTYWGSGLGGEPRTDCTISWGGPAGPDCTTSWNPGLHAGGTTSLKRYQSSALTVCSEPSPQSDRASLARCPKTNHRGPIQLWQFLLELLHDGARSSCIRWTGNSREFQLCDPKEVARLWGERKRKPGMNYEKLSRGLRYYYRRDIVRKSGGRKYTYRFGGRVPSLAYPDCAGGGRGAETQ
Summary of the method: as §1

ELF3 = biological target: T5, ELF3 (Homo sapiens, UniProt P78545 1-371); conditions: protein: recombinant; tags: N-terminal GST; dsDNA, one strand shown
T5 sequence: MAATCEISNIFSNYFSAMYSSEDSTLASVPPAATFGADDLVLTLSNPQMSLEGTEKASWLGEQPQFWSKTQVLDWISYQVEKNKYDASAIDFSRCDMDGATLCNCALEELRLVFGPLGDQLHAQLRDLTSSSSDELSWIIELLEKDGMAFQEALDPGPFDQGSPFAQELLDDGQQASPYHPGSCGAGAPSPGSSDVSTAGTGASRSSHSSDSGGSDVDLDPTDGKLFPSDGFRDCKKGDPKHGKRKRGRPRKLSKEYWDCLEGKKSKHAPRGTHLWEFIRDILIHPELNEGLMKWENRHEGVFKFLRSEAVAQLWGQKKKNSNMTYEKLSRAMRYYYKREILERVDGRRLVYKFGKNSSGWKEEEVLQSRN
Summary of the method: as §1

CRX = CRX (Homo sapiens, UniProt O43186 1-299); conditions: protein: recombinant; tags: N-terminal GST; dsDNA, one strand shown
Summary of the method: as §1

ETV1 = ETV1 (Homo sapiens, UniProt P50549 1-477); conditions: protein: recombinant; tags: N-terminal GST; dsDNA, one strand shown
Summary of the method: as §1

ERF = biological target: T6, ERF (Homo sapiens, UniProt P50548 1-548); conditions: protein: recombinant; tags: N-terminal GST; dsDNA, one strand shown
T6 sequence: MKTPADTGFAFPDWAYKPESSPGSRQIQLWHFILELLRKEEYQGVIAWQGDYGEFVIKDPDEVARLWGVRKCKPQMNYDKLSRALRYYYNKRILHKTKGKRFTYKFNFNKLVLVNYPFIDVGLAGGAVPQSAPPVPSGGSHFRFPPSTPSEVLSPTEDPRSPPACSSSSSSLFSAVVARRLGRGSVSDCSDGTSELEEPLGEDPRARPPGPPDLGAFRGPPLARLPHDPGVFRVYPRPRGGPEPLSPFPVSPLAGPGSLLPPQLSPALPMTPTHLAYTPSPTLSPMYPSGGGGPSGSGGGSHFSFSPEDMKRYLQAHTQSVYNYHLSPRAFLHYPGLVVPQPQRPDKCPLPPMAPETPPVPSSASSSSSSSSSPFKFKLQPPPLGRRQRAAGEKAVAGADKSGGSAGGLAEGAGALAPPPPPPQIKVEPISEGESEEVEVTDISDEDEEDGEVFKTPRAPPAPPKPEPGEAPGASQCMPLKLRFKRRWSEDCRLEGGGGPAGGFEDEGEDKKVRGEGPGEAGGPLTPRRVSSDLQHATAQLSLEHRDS
Summary of the method: as §1

ETV3L = biological target: T7, ETV3L (Homo sapiens, UniProt Q6ZN32 1-361); conditions: protein: recombinant; tags: N-terminal GST; dsDNA, one strand shown
T7 sequence: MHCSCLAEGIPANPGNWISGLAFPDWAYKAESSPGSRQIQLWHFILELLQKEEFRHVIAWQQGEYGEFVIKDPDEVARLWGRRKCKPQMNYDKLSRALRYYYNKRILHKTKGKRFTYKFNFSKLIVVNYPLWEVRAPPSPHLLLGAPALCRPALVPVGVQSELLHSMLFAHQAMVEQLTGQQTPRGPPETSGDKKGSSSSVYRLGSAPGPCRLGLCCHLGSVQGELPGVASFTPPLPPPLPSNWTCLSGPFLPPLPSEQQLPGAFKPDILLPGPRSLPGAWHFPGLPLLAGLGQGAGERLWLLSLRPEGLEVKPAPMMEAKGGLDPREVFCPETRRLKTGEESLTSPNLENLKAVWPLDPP
Summary of the method: as §1

ETS2 = biological target: T8, ETS2 (Homo sapiens, UniProt P15036 1-469); conditions: protein: recombinant; tags: N-terminal GST; dsDNA, one strand shown
T8 sequence: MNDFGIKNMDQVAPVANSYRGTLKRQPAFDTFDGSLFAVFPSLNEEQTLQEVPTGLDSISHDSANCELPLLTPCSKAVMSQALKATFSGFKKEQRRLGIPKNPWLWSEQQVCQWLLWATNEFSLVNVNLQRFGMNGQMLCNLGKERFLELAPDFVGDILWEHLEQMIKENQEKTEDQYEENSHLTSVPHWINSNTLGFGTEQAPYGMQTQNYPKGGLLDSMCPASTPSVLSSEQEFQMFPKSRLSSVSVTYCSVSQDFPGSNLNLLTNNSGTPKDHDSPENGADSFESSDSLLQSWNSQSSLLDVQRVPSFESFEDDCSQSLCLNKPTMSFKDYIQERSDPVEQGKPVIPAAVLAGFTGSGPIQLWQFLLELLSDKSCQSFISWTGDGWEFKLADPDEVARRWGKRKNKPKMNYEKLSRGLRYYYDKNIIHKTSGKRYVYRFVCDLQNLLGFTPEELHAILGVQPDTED
Summary of the method: as §1

SPDEF = biological target: T9, SPDEF (Homo sapiens, UniProt O95238 1-335); conditions: protein: recombinant; tags: N-terminal GST; dsDNA, one strand shown
T9 sequence: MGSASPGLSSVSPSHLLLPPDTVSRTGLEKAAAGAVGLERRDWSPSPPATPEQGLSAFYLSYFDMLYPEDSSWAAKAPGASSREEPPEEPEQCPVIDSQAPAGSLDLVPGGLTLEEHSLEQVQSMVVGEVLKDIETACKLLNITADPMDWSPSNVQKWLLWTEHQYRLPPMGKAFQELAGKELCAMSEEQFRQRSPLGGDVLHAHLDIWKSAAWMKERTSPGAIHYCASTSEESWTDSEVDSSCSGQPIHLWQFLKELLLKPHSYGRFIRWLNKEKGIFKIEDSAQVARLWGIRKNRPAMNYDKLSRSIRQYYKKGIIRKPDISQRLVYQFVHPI
Summary of the method: as §1

ETV7 = biological target: T10, ETV7 (Homo sapiens, UniProt Q9Y603 1-341); conditions: protein: recombinant; tags: N-terminal GST; dsDNA, one strand shown
T10 sequence: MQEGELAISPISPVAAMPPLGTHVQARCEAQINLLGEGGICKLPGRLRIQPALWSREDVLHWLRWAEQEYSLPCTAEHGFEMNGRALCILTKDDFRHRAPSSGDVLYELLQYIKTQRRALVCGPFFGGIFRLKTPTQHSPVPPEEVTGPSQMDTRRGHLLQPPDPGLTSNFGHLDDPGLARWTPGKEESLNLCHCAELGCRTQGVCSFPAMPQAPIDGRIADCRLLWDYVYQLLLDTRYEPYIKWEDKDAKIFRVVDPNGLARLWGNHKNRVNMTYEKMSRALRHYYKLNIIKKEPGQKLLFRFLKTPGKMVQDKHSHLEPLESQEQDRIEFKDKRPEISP
Summary of the method: as §1

ELF5 = biological target: T11, ELF5 (Homo sapiens, UniProt Q9UKW6-2 1-255); conditions: protein: recombinant; tags: N-terminal GST; dsDNA, one strand shown
T11 sequence: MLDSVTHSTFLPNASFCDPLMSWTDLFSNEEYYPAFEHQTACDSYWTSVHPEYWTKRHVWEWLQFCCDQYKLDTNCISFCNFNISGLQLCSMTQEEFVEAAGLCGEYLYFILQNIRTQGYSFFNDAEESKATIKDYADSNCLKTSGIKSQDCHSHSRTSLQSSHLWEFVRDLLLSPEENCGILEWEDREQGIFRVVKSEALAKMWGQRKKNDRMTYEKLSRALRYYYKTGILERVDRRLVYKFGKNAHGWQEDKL
Summary of the method: as §1

ETV3 = biological target: T12, ETV3 (Homo sapiens, UniProt P41162-2 1-143); conditions: protein: recombinant; tags: N-terminal GST; dsDNA, one strand shown
T12 sequence: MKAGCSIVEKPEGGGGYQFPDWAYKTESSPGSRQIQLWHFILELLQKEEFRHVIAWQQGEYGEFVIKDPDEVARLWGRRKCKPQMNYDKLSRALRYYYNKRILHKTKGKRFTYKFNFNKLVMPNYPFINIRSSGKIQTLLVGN
Summary of the method: as §1

ETV6 = ETV6 (Homo sapiens, UniProt P41212 1-452); conditions: protein: recombinant; tags: N-terminal GST; dsDNA, one strand shown
Summary of the method: as §1

HSF1, sequence (Q00613 whole entry): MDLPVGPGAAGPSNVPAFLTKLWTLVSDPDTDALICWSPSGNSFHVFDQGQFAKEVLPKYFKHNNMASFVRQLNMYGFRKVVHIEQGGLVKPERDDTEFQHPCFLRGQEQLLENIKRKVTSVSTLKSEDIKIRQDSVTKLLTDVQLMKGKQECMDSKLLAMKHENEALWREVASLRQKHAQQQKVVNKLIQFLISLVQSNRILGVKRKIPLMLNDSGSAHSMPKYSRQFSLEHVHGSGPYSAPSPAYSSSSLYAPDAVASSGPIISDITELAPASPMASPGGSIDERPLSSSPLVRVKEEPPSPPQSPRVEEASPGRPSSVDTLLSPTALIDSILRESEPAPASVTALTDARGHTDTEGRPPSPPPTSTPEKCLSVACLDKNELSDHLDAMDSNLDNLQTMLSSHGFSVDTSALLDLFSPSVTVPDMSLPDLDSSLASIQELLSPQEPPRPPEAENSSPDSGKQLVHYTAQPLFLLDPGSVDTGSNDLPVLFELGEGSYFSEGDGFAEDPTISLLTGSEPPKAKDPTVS
ETV1, sequence (P50549 whole entry): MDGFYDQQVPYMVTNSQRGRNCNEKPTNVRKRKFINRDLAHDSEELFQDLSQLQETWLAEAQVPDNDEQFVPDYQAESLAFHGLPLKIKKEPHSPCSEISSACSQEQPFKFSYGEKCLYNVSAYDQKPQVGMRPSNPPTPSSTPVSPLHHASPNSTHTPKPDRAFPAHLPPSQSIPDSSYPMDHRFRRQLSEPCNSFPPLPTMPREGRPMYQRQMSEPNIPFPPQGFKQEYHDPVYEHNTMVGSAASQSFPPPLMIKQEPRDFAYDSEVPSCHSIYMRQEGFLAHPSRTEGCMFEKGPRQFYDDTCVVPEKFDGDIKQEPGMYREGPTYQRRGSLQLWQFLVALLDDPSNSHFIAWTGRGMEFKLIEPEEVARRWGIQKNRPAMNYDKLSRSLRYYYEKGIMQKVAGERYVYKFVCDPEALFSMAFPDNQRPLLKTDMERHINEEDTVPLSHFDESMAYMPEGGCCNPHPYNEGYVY
ELF4, sequence (Q99607 whole entry): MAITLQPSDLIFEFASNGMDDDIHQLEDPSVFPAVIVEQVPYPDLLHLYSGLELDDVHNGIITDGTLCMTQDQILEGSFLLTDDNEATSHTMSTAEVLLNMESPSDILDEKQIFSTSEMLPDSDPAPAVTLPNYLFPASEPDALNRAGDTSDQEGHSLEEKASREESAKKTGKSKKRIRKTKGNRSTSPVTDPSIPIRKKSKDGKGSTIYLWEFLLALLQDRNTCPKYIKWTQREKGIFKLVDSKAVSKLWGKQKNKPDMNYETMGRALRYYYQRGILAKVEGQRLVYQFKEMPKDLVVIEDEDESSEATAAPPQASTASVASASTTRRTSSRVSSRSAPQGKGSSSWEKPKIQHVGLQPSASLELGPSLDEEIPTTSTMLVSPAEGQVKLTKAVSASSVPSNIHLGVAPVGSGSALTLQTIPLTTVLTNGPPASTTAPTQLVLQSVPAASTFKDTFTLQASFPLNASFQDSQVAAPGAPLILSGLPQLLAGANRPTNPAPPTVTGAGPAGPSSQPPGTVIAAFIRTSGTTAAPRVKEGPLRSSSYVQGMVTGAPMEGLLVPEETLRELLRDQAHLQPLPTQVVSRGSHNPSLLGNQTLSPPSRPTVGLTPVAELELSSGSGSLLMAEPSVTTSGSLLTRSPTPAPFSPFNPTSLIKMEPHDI
CRX, sequence (O43186 whole entry): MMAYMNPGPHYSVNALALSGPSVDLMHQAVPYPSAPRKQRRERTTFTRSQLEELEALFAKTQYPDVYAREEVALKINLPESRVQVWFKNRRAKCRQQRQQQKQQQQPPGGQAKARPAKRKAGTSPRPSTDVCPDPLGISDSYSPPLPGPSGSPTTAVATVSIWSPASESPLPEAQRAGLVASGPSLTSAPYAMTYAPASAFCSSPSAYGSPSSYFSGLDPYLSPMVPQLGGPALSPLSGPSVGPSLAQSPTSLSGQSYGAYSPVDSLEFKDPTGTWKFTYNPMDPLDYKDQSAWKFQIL
ETV5, sequence (P41161 whole entry): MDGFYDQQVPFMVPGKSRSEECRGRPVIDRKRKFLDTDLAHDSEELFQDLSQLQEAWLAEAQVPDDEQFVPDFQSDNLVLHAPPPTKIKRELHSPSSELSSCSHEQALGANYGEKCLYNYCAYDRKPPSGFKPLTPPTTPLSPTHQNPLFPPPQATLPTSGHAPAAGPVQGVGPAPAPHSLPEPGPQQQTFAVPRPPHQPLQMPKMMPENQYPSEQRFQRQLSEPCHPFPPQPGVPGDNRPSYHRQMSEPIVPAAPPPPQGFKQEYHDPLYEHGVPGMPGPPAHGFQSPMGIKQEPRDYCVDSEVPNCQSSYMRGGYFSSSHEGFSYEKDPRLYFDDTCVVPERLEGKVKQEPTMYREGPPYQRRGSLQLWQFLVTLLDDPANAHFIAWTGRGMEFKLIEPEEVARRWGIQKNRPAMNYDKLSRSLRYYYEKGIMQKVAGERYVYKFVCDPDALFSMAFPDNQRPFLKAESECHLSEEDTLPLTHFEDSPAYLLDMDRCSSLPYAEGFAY
ETV6, sequence (P41212 whole entry): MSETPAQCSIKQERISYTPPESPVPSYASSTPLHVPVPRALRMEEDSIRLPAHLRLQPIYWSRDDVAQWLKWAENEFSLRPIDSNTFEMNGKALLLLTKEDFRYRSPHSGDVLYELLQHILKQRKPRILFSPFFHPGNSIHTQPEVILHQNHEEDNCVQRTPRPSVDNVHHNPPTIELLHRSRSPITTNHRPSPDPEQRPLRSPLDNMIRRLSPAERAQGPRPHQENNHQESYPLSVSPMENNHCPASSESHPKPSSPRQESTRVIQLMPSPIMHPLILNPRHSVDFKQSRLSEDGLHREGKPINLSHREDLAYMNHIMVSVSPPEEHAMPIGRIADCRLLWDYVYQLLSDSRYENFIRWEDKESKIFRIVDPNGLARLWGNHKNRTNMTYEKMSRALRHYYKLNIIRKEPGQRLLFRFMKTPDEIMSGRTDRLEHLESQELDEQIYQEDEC

ATTACC
binding signal (FEV): 1.25 fold enrichment (6-mer frequency, TF over GST control) | binding signal (ETV5): 1.36 fold enrichment (6-mer frequency, TF over GST control) | binding signal (HSF1): 1.58 fold enrichment (6-mer frequency, TF over GST control) | binding signal (SPIC): 1.26 fold enrichment (6-mer frequency, TF over GST control) | binding signal (ELF4): 1.17 fold enrichment (6-mer frequency, TF over GST control) | binding signal (ELK4): 1.21 fold enrichment (6-mer frequency, TF over GST control) | binding signal (ETV2): 1.4 fold enrichment (6-mer frequency, TF over GST control) | binding signal (ELF3): 1.1 fold enrichment (6-mer frequency, TF over GST control) | binding signal (CRX): 2.17 fold enrichment (6-mer frequency, TF over GST control) | binding signal (ETV1): 1.23 fold enrichment (6-mer frequency, TF over GST control) | binding signal (ERF): 1.18 fold enrichment (6-mer frequency, TF over GST control) | binding signal (ETV3L): 1.2 fold enrichment (6-mer frequency, TF over GST control) | binding signal (ETS2): 1.27 fold enrichment (6-mer frequency, TF over GST control) | binding signal (SPDEF): 1.18 fold enrichment (6-mer frequency, TF over GST control) | binding signal (ETV7): 1.28 fold enrichment (6-mer frequency, TF over GST control) | binding signal (ELF5): 1.32 fold enrichment (6-mer frequency, TF over GST control) | binding signal (ETV3): 1.31 fold enrichment (6-mer frequency, TF over GST control) | binding signal (ETV6): 1.33 fold enrichment (6-mer frequency, TF over GST control)
